We go through 46 compounds from PubChem BioAssay (NCI).

Molecules are shown by their SMILES. This is part of a sample that, as a whole, favours compounds with a hit. Of some 79,000 tested, about 15% had one in any assay. Unmarked numbers belong to inactive results. Activity calls are given as the source filed them. Rule as the data show it: active = growth inhibition above about 70%; inactive = the rest.

Experiment [1] in a line: NCI Yeast Anticancer Drug Screen. Data for the rad50 strain (AID 155).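 Also: 0% = growth of vehicle-only cultures of the same strain.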 The following applies: S. cerevisiae rad50 strain growth inhibition; at 50.0 µM; active compounds read high. The essentials:
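Cells are treated with compound, grown, and their growth is then scored against vehicle-only cultures of the same repair-deficient yeast strain.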

Experiment [2] can be described thus: NCI Yeast Anticancer Drug Screen. Data for the mec2-1 strain (AID 157). Particulars: S. cerevisiae mec2-1 strain, at 50.0 µM, active compounds read high. The essentials: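 Yeast mec2-1 mutant treated with compound. Readout: growth inhibition vs vehicle controls.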
Experiment [3] in a line: NCI Yeast Anticancer Drug Screen. Data for the sgs1 mgt1 strain (AID 161).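 Also: 0% = growth of cultures given vehicle only.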 Particulars: S. cerevisiae sgs1 mgt1 strain, at 50.0 µM, active compounds read high. The essentials: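 Mutant yeast exposed to compound; growth scored against vehicle-only wells.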
A short description of experiment [4]: NCI Yeast Anticancer Drug Screen. Data for the cln2 rad14 strain (AID 165).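 Also: 0% = growth equal to vehicle treated cultures.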 Particulars: S. cerevisiae cln2 rad14 strain, at 50.0 µM, active compounds read high. The essentials:
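cln2 rad14 yeast strain; compound exposure; growth inhibition read vs vehicle controls.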

Experiment [5] can be described thus: NCI Yeast Anticancer Drug Screen. Data for the mlh1 rad18 strain (AID 175). Particulars: S. cerevisiae mlh1 rad18 strain growth inhibition; at 50.0 µM; active compounds read high. The essentials:
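Yeast w/ defined DNA-repair lesions; compound exposure; growth vs vehicle controls → % inhibition.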

Experiment [6] can be described thus: NCI Yeast Anticancer Drug Screen. Data for the bub3 strain (AID 167). The following applies: S. cerevisiae bub3 mutant strain, at 50.0 µM, active compounds read high. The essentials: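 Part of a panel of yeast mutants defective in DNA damage repair or cell cycle regulation. Each strain is grown with compound, and inhibition is calculated relative to solvent-treated cultures.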

As for `CCCOC(=O)C(C)(C)C(OP(OCCC)OCCC)=C(C)C`, the growth inhibition was -7.35% in experiment [1]; 4.35% in experiment [2]; -2.5% in experiment [3]; -0.9% in experiment [4]; 3.3% in experiment [5].
As to `Oc1ccccc1C1NCCc2[nH]cnc21` (stereo unspecified), the growth inhibition in experiment [1] is 39%; in experiment [2], 11.3%; in experiment [3] it was 14.4%; in experiment [4], 30.8%; in experiment [5] it was 7.9%.
For `Fc1cccc2cc3cccc[n+]3cc12`, the growth inhibition in experiment [1] is 5.6%; in experiment [2] it was 6.65%; in experiment [3] it was 3.55%; in experiment [4] it was -36.3%; in experiment [5], -1.8%.
For `CC(=O)c1ccc(Br)cc1` the same measures were 2%, -5.5%, -0.65%, 8.7% and 1%.
Turning to `CCOP(=O)(OCC)N1C(C)C1C` (stereo unspecified), the growth inhibition in experiment [1] is -0.05%; in experiment [2], 2.8%; in experiment [3] it was 17.6%; in experiment [4], -8.3%; in experiment [6], 4.25%; in experiment [5] it was -4.75%.
Consider `C[C@H](CCC1SC1(C)C)C1CCC2(C)C3=C(CC[C@]12C)[C@@]1(C)CC[C@H](O)C(C)(C)C1CC3` (stereo partly specified), for which the growth inhibition was 9.85% in experiment [1]; -11.2% in experiment [2]; -11.2% in experiment [3]; -48.8% in experiment [4]; 1.9% in experiment [5].
As for `CCOP(=O)(O)OCC`, the growth inhibition was -16.6% in experiment [1]; -20.4% in experiment [2]; -20.1% in experiment [3]; -0.25% in experiment [4]; -49.9% in experiment [5].
`CCC[As](=O)(O)CC[As](=O)(O)CCC`: the growth inhibition was 15.8% in experiment [1]; 34.2% in experiment [2]; 59.3% in experiment [3]; -3.05% in experiment [4]; 14.4% in experiment [5].
For `NNC(N)=O` the same measures were 1.3%, 23.1%, -38.9%, -18.3% and -14.8%.
`Cn1cnnc1N`: the growth inhibition in experiment [1] was 5.4%; in experiment [2], 5.7%; in experiment [3], 6.3%; in experiment [4], 4.4%; in experiment [5] it was 4.35%.
In the same order, the values of `CC([NH-])C[NH-].CC([NH-])C[NH-].[Cl-].[Cl-].[Co+3].[O-][Cl+3]([O-])([O-])O` (stereo unspecified) are 37.5%, 12.6%, 40.5%, 25.6% and 1.6%.
For `O=c1cc(N2CCNCC2)nc2ccccn12` the same measures were 2.9%, 4.4%, 4.95%, 1.4% and 6.35%.
In the case of `Nc1cccc2ccccc12`, the growth inhibition was 17.1% in experiment [1]; -9.95% in experiment [2]; 6.65% in experiment [3]; -28.9% in experiment [4]; 19.2% in experiment [6]; 4.4% in experiment [5].
Regarding `CS/C([S-])=N/N=C\c1ccccn1.CS/C([S-])=N/N=C\c1ccccn1.[Ni+2]`, the growth inhibition is 14.7% in experiment [1]; -6.75% in experiment [2]; 17.2% in experiment [3]; -35.4% in experiment [4]; -0.45% in experiment [5].
As for `CC1(C)N=C(N)N=C(N)N1c1ccc(OCCCOc2ccc(S(=O)(=O)F)cc2)cc1`, the growth inhibition in experiment [1] is 35.1%; in experiment [2], 72.8% (active); in experiment [3], 89.1% (active); in experiment [6] it was 31.5%; in experiment [5], 84.5% (active).
For `C[C@]12CC[C@H]3[C@@H](CCC4=C[C@@H](OC5OCC(OC6OC(CO)C(O)C(O)C6O)C(O)C5O)CC[C@@]43C=O)[C@@]1(O)CCC2C1=CC(=O)OC1` (stereo partly specified) the same measures were -31.8%, -20.4%, -29.6%, -16.7% and 2.2%.
For `O=C([CH-]C(=O)c1ccccc1)c1ccccc1.O=C([CH-]C(=O)c1ccccc1)c1ccccc1.[OH-].[OH-].[Ti+4]` the same measures were 6.25%, -9.65%, -6.85%, 36.9% and 8.7%.
As for `O=C(CCl)Oc1ccccc1`, the growth inhibition was -47.1% in experiment [1]; -33.5% in experiment [2]; -27.1% in experiment [3]; -59.5% in experiment [6]; -28.1% in experiment [5].
Consider `C[C@@H]1C[C@@H](O)[C@]2(O)O[C@@H]3C[C@@]4(C=O)[C@@H](CC[C@@H]5[C@@H]4CC[C@]4(C)[C@@H](C6=CC(=O)OC6)CC[C@]54O)C[C@H]3O[C@@H]2O1`, for which the growth inhibition in experiment [1] is -7.25%; in experiment [2], -16.6%; in experiment [3], 27.4%; in experiment [6], -15.2%; in experiment [5], -96.5%.
In the same order, the values of `Cn1c2c(c3ccccc31)CCN1OCC=C[C@@H](C(=O)O)[C@@H]21` are -8.3%, 3.15%, -6.3%, 42.3% and -8.85%.
For `COC(=O)/C=C/c1ccc(Cl)cc1` the same measures were -7%, -1.8%, 0.5%, -10.2% and -7.4%.
Turning to `Oc1ccc(Cl)cc1Br`, the growth inhibition in experiment [1] was -2.4%; in experiment [2], -14.6%; in experiment [3], -1.1%; in experiment [6], -23.4%; in experiment [5], -0.15%.
For `C=C(Nc1nc2ccc(C)cc2s1)C(=O)C(CC)C(=O)C(CC)CC1C(=O)NC(=O)NC1=O` (stereo unspecified) the same measures were -23.4%, -13.6%, 4.35%, -32.6% and -0.2%.
For `Cc1cccc(C#N)c1` the same measures were 3.55%, -26.1%, 1.2%, -7% and -0.05%.
In the same order, the values of `COc1ccc2c(c[n+](C)c3c4cc5c(cc4ccc23)OCO5)c1OC` are 0.2%, -6.25%, 5.6%, -6.5% and 0.6%.
On to `CCCCOCCOP(=O)(OCCOCCCC)OCCOCCCC`, for which the growth inhibition in experiment [1] was 7.85%; in experiment [2], -15.2%; in experiment [3], 2%; in experiment [6], -39%; in experiment [5] it was -28.4%.
In the same order, the values of `C1C[N-]CC[N-]1.C1C[N-]CC[N-]1.[Zn]` are 98.7% (active), 99.5% (active), 99.5% (active), 99.4% (active) and 99.3% (active).
For `COc1c(O)cc2c(c1OC)-c1ccc(SC)c(=O)cc1C(NC(C)=O)CC2` (stereo unspecified) the same measures were 10.4%, -9.4%, 4.95%, 1.95% and 23.9%.
In the same order, the values of `O=P1(N(CCCl)CCCl)NCCCO1` (stereo unspecified) are -8.1%, -32.2%, -6.1%, -15.2% and -7.05%.
As for `O=S1(=O)OCCOS(=O)(=O)C1(Cl)Cl`, the growth inhibition in experiment [1] is -32.6%; in experiment [2], -41.5%; in experiment [3], -18%; in experiment [6], -31.6%; in experiment [5], -8.65%.
For `CCC1(CNC(=O)CN)C(=O)NC(=O)NC1=O` the same measures were -14.8%, -0.85%, -4.4%, 2.7% and 21.6%.
For `CCOC(=O)N[N+]12CCN(CC1)CC2` the same measures were 0.45%, -2.65%, 1.95%, -1.2% and -11.1%.
In the same order, the values of `CCC(=O)c1ccc(OC)c(OC)c1` are 7%, -1.3%, -0.15%, 15.7% and 1.75%.
With `COc1cc2c(c(OC)c1OC)-c1ccc(SC)c(=O)cc1[C@@H](NC(C)=O)CC2`, the growth inhibition is -12.4% in experiment [1]; -16.9% in experiment [2]; -19.1% in experiment [3]; -27.4% in experiment [6]; -7.3% in experiment [5].
`CCCCN1C(=O)CC(=O)N(c2ccccc2)C1=O`: the growth inhibition in experiment [1] was -8.55%; in experiment [2], -28%; in experiment [3], -3.8%; in experiment [6], -14.4%; in experiment [5], -4.35%.
For `CC(C)c1ccc(CCN)cc1` the same measures were 6.25%, 3.5%, -19.8%, 5.65% and -6.1%.
For `O=[N+]([O-])c1ccc(/C=C/C=C/C=C/C=C/c2ccc(S(=O)(=O)F)cc2Cl)c(Cl)c1` the same measures were -1.05%, -2.85%, -14.8%, -10.3% and -1.2%.
Regarding `CC[O-].CC[O-].O=C([CH-]C(=O)c1ccccc1)c1ccccc1.O=C([CH-]C(=O)c1ccccc1)c1ccccc1.[Ti+4]`, the growth inhibition was 34.3% in experiment [1]; 30.9% in experiment [2]; 29.1% in experiment [3]; 52.7% in experiment [6]; 26.1% in experiment [5].
For `SCc1ccccc1.[Cu+2]` the same measures were -1.4%, -15.9%, -0.45%, -50.7% and -2.75%.
Consider `CC(C)N[C@@H]1CCC[C@H]1O`, for which the growth inhibition in experiment [1] is 4.5%; in experiment [2], -0.1%; in experiment [3], -17.1%; in experiment [6] it was 4.05%; in experiment [5], -19.5%.
For the compound `CN1CN(c2ccccc2)C2(CCN(Cc3csc4ccccc34)CC2)C1=O`, the growth inhibition in experiment [1] is -50.9%; in experiment [2] it was -31.5%; in experiment [3] it was -47.5%; in experiment [6] it was -7.1%.
In the case of `CN=NNc1nc[nH]c1C(N)=O`, the growth inhibition is 23.9% in experiment [1]; 32.2% in experiment [2]; 25.2% in experiment [3]; 3.85% in experiment [6]; 40.5% in experiment [5].
For `CCCCC1(CCC)C(=O)NC(=O)NC1=O` the same measures were 9.8%, 9.5%, 1%, 1% and 15.8%.
With `C[N+](C)(C)CC1(COC(=O)C(O)(c2ccccc2)c2ccccc2)CCCCC1`, the growth inhibition is -3.5% in experiment [1]; 6.45% in experiment [2]; -16.8% in experiment [3]; -2.95% in experiment [6]; 5.05% in experiment [5].
In the same order, the values of `O=C(CC(=O)c1ccccc1)c1ccccc1.O=C(CC(=O)c1ccccc1)c1ccccc1.[Pd]` are 20.5%, 4.9%, 6.7%, 6.05% and 19.8%.
In the same order, the values of `CN1CN(c2ccccc2)C2(CCN(CCCCCCF)CC2)C1=O` are -5.55%, -15.9%, -19.4%, -5.95% and 16.4%.
